Source: PubChem (several laboratories)
WT yeast gro inh: growth inhibition of WT yeast, mitochondrial fusion screen. AID 1362. hit rate 2.1% among 190,000. mitochondrial fusion phenotypic screen, WT strain. inhibition, % at 10 µM; in the data active = inhibition above about 58%; tested in S. cerevisiae
Insulin prom inh: TRM-6 insulin promoter activity inhibition. inhibition, % at 2 µM. hit rate 0.9% among 130,000. TRM-6 cells (human fetal islet line), insulin promoter-eGFP reporter, imaging; reporter expression induced with tamoxifen. AID 1273;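 active = inhibition above the mean plus 3 SD, with well images judged a real hit on visual review, cut at about 60% in these data, passing the limit was not always enough; inconclusive = inhibition over the cutoff but images rejected on review; inactive = inhibition not above the cutoff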
Lmaj promast: reduces viability of Leishmania major promastigotes; resazurin fluorescence viability; inhibition, % at 10 µM; hit rate 9% among 200,000; AID 1063; in the data active = inhibition above about 50%;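 note: promastigotes grown with compound for 44 hours at 28 °C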
Cl transport mod: modulators of human KCC2 chloride dependent transport | hit rate 2.2% among 190,000 | B-score of Tl+ flux slope (higher = more flux/activation; lower = inhibition) at 10 µM | KCC2 cells, thallium flux FluoZin-2 fluorescence | AID 1456 | Q9H2X9;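 active = thallium flux slope and its plate-corrected score both differing from the plate sample mean at a set confidence after two filtering rounds, in either direction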;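 note: slope of fluorescence scaled to starting intensity during 10 to 20 s after thallium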
ROMK primary: modulators of human ROMK potassium channel; Tet-inducible ROMK, thallium flux fluorescence; actives lie on both sides; B-score at 10 µM; hit rate 2% among 130,000; AID 1918;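 active = signal ratio slope over the read window, or its plate-corrected B-score, at least 3 SD from the plate mean, either direction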;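 note: B-score of the F/F0 ratio slope over 7 to 12 s after thallium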
Target sequence (P48048 whole entry, looked up): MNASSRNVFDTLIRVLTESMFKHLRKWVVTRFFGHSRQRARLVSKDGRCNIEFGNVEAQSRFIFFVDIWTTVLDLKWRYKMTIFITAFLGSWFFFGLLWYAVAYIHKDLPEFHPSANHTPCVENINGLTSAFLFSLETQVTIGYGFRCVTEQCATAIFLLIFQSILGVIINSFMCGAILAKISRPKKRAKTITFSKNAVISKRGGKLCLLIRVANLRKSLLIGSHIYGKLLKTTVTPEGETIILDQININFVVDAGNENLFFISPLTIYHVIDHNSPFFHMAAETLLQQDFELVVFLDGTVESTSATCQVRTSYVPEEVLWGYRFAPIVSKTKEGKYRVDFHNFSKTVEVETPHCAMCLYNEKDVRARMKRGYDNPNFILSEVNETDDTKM
Insulin prom up: MIN6 insulin promoter up-regulation; AID 1625; hit rate 0.3% among 190,000; z-score at 5 µM; MIN6 insulin promoter-GFP reporter, high-content imaging; active compounds read high;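 active = z-score above 3 at 5 µM with at least 500 cells counted in the well; inconclusive = wells under 500 cells, flagged as cytotoxic or low count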
Each line names hits and unclear results; the compound was inactive in the other large screens. Only some compounds are listed: those with a hit (about 12% of all), similar ones and a draw of the others.

CC(C)n1c(/C=C/c2ccccc2)nc2ccccc21	Lmaj promast 50 (no result: Insulin prom inh)
COc1cc(S(=O)(=O)N(C)C2CCCCC2)c(C)cc1C	WT yeast gro inh 59 (no result: Insulin prom inh)
Oc1[nH]c2ccccc2c1N=Nc1ccc(C(F)(F)F)cn1	Lmaj promast 55 (no result: Insulin prom inh)
CC1CC(=O)C2=C(C1)Nc1ccccc1SC2c1ccc(F)cc1 (stereo not given)	Lmaj promast 68 (no result: ROMK primary)
COc1cc(NCCCC(C)N)c2ncccc2c1 (stereo not given)	none (no result: Insulin prom up)
C=CCn1c(=NC(=O)c2ccco2)sc2cc(C(=O)OC)ccc21	none (no result: Insulin prom inh, ROMK primary)
COc1ccccc1NS(=O)(=O)c1cccc(NC(=O)NC2CCCCC2)c1	Lmaj promast 98.8 (no result: Insulin prom inh, ROMK primary)
COC(=O)C(C)N(C(=O)c1ccc(Cl)cc1)c1c(C)cccc1C (stereo not given)	Lmaj promast 87
Cc1ccsc1/C=N/n1c(C2CCCCC2)n[nH]c1=S	none (no result: ROMK primary)
Cc1cccc(S(=O)(=O)c2c(N)n(/N=C/c3ccco3)c3nc4ccccc4nc23)c1	Lmaj promast 53.3 (no result: Insulin prom inh)
Cc1nnc(N2C(=O)c3cccc4cccc(c34)C2=O)s1	none
O=c1c(Cl)c2oc3ccccc3nc-2c2ccccc12	Lmaj promast 81 (no result: Insulin prom up)
Cc1ccccc1C(=O)NNC(=S)NC(=O)c1ccccc1	Cl transport mod 30, ROMK primary 2.3
CCc1ccc(/C(C)=N/NC(=O)c2ccccn2)cc1	none
O=C(/C=C/c1ccccc1Cl)Nc1ccccc1	none (no result: WT yeast gro inh, Insulin prom inh, Lmaj promast, ROMK primary)
COCCNC(=O)c1c(CSc2ccccc2)noc1C(=O)NCc1ccccc1	none (no result: WT yeast gro inh, Insulin prom inh, Lmaj promast, ROMK primary)
Cc1ccc(-n2ncc3c(=O)n(CC(=O)Nc4cccc(Cl)c4)cnc32)cc1C	none (no result: Cl transport mod)
COc1cc(/C=N/NC(=O)Cc2cccs2)c([N+](=O)[O-])cc1OC	none
CC(=O)C(=Cc1cn(-c2ccccc2)nc1-c1ccccc1)C(C)=O	Insulin prom up 3.2 (no result: Insulin prom inh)
CCc1c(C)nc(SCC(=O)c2cccs2)c(C#N)c1C	WT yeast gro inh 86 (no result: Insulin prom up)
CCN(CC)S(=O)(=O)c1ccc(NN=C2CCN(C)CC2)c([N+](=O)[O-])c1	Lmaj promast 81.3 (no result: Insulin prom inh)
CCN(CC)C(=O)C1CCCN(c2ccc([N+](=O)[O-])cc2/C=N/NC(=O)c2ccccc2)C1 (stereo not given)	none
Cc1ccc(NC(=O)CSCc2ccco2)cc1	none
Cc1ccc(-c2csc(NC(=O)/C=C/c3cccs3)n2)cc1C	none (no result: Insulin prom inh)
Cc1ccc(C(=O)NCC(=O)OCC(=O)Nc2ccc(Cl)cc2C(F)(F)F)cc1C	none
CC1CN(CCOCCSc2ccccc2)CC(C)O1 (stereo not given)	none (no result: Insulin prom inh)
Cn1ncc(C#N)c1/N=C/N(Cc1ccccc1)Cc1ccccc1	none (no result: ROMK primary)
O=C(Nc1nc2ccccc2s1)c1ccccc1	none (no result: Insulin prom inh)
OC(COC(c1ccccc1)c1ccccc1)CN1CCc2ccccc2C1 (stereo not given)	none
COc1ccc(C(c2nnnn2Cc2ccc(F)cc2)N2CCN(c3ccccc3)CC2)cc1 (stereo not given)	Lmaj promast 74 (no result: Insulin prom inh)
COc1ccc(N2CCN(CC(O)COc3ccccc3[N+](=O)[O-])CC2)cc1 (stereo not given)	Lmaj promast 92.2
CC(C)N(CC#CCC(O)(c1ccccc1)C1CCCC1)CCO (stereo not given)	none (no result: Insulin prom inh)
CCCc1nc2oc3c(NCC(C)O)ncnc3c2c2c1CCCC2 (stereo not given)	none (no result: WT yeast gro inh, Insulin prom inh, Lmaj promast)
Cc1cc(C)cc(NC(=O)C(Sc2ncnc3ccccc23)c2ccccc2)c1 (stereo not given)	Lmaj promast 57
CCCN(CCC)C1=CC(=[N+]2CCCC2)CC(C)(C)C1	Lmaj promast 100.1, Insulin prom up inconclusive
CNC(=O)/C(C#N)=C/c1cccc(Oc2ccccc2)c1	none (no result: WT yeast gro inh, Insulin prom inh, Lmaj promast, ROMK primary)
COc1ccccc1N1CCN(C(=O)Nc2cccc(Cl)c2)CC1	Lmaj promast 78
COc1cc(Nc2nc(SCC#N)nc3ccccc23)cc(OC)c1OC	Lmaj promast 53.4 (no result: Cl transport mod)
CC(SCc1ccccc1)C(=O)Nc1ccc2c(c1)OCO2 (stereo not given)	none (no result: Insulin prom up)
CNC(=S)N/N=C/C1=CCC2CC1C2(C)C (stereo not given)	Lmaj promast 97
c1cn(CCCNc2ncnc3nc[nH]c23)cn1	none (no result: Insulin prom inh, Cl transport mod, ROMK primary)
Cc1cc(C(=O)Nc2sc3c(c2C#N)CCC3)no1	none
CCCn1c(C(O)c2ccc3c(c2)OCO3)nc2ccccc21 (stereo not given)	none (no result: Cl transport mod)
Cc1cccnc1Nc1nc(-c2ccc(O)c(O)c2)cs1	Lmaj promast 58
COc1ccccc1-c1c(C)nn2c(N3CCN(Cc4ccccc4)CC3)cc(C)nc12	WT yeast gro inh 85 (no result: Insulin prom inh, ROMK primary)
Nc1ccc(Nc2nc(-c3ccncc3)cs2)cc1	Lmaj promast 81 (no result: ROMK primary)
Cc1cc(C)nc(-n2nc(C)cc2NC(=O)c2cccc(S(=O)(=O)N3CCCCC3)c2)n1	Lmaj promast 72.2 (no result: Insulin prom inh, Cl transport mod)
COc1ccc(C(c2nnnn2Cc2ccc(F)cc2)N2CCN(c3ccc(OC)cc3)CC2)cc1 (stereo not given)	Lmaj promast 94 (no result: Insulin prom inh)
COc1cc2c(cc1NC(=O)c1cc(-c3ccncc3)nc3ccc(C)cc13)oc1ccccc12	none (no result: Insulin prom inh, Cl transport mod, ROMK primary)
COc1ccc(/C=N/NC(=O)c2ccc(=O)[nH]n2)cc1OC	none (no result: Insulin prom inh, ROMK primary)
